Experimental findings from PubChem BioAssay (EPA / NIEHS) are described below.

Inconclusive results are not listed. The source made the active and inactive calls. Rule for the calls, unless noted: active = hit-call score of the fitted dose curve at least 0.9, where 1 is the maximum; inconclusive = response in the unintended direction; inactive = score below 0.9.

One may read the AC50 as the concentration at which the activity in the assay is half-maximal.

Assay [1] can be described thus: TOX21_p53_BLA_p2_viability: Viability Assessment in the Tox21 HCT-116 p53 Agonism Beta-lactamase Assay, Phase 2 (AID 2283591).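 Note: actives lower the ATP signal meaning cytotoxicity.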 Summed up:
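HCT-116 p53-bla cells (4000/well) rested 5 h at 37C, then received compounds in DMSO (217-fold dilution) for 16 h at 37C, 5% CO2. After the CCF4 read, CellTiter-Glo was added; ATP luminescence was read after 30 min at room temperature.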

A short description of assay [2]: TOX21_p53_BLA_p3_viability: Viability Assessment in the Tox21 HCT-116 p53 Agonism Beta-lactamase Assay, Phase 3 (AID 2283593).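 Note: cells exposed to compound for 16 h before reading.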 The gist of the method:
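HCT-116 cells (4000/well) rested 5 h at 37C, then got DMSO compounds by pin tool (217-fold dilution) for 16 h at 37C, 5% CO2. After the bla read, CellTiter-Glo was added and luminescence read at 30 min, room temperature.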

The nature of assay [3]: TOX21_p53_BLA_p4_viability: Viability Assessment in the Tox21 HCT-116 p53 Agonism Beta-lactamase Assay, Phase 4 (AID 2283597).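 Note: hits lower the luminescence signal meaning cytotoxicity.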 The gist of the method:
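Readout: ATP luminescence (CellTiter-Glo), measured 30 min after reagent addition at RT. The reagent followed a 2 h CCF4-AM incubation, and the cells had been exposed to compound for 16 h at 37C.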

Assay [4] deals with Cellular tumor antigen p53 (Homo sapiens) (UniProt P04637). Description: TOX21_p53_BLA_p4_ratio: Tox21 HCT-116 p53 Agonism Beta-lactamase Assay, Ratio, Phase 4 (AID 2283601). Summed up:
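HCT116 cells carrying an inducible beta-lactamase reporter were plated at 4000 cells/well, rested 5 h, then exposed to compounds in DMSO (217-fold dilution) for 16 h at 37C. CCF4-AM substrate was loaded 2 h at room temperature; 460/530 nm emission ratio scored gain-of-signal versus DMSO.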

The target is the same in assay [5]. Description: TOX21_p53_BLA_p5_ratio: Tox21 HCT-116 p53 Agonism Beta-lactamase Assay, Ratio, Phase 5 (AID 2283599). The gist of the method:
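HCT-116 cells carrying a p53-inducible beta-lactamase reporter were seeded at 4000 cells/well and dosed after 5 h with compound in DMSO (217-fold dilution). After 16 h at 37C, CCF4-AM substrate was added for 2 h, and the 460/530 nm emission ratio was scored as gain-of-signal versus DMSO.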

The nature of assay [6]: TOX21_p53_BLA_p5_viability: Viability Assessment in the Tox21 HCT-116 p53 Agonism Beta-lactamase Assay, Phase 5 (AID 2283600). The gist of the method: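 Workflow: seed 4000 cells per well, wait 5 h, add compounds (DMSO, 217-fold dilution), incubate 16 h, load CCF4-AM 2 h, add CellTiter-Glo, read luminescence after 30 min.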
The target of assay [7] is PGR (gene 5241) (UniProt P06401). Nature of the assay: TOX21_PR_BLA_Followup_Antagonist_ratio: Tox21 HEK293 Progesterone Receptor (PR) Antagonism Beta-lactamase Follow-Up Assay, Ratio (AID 2283934).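 Note: PR-UAS-bla HEK293T cells stimulated with 1 nM R5020 agonist for 16 hr.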 The gist of the method:
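Readout is the blue/green (ch2/ch1) substrate cleavage ratio after 2 hours at room temperature, following 16 hr co-treatment of PR-bla HEK293T cells with compound and 1nM promegestone. Multiplexed CellTiter-Glo viability flags cytotoxicity; DMSO baseline.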

Assay [8] in a line: TOX21_PR_BLA_Followup_Agonist_viability: Viability Assessment in the Tox21 HEK293 Progesterone Receptor (PR) Agonism Beta-lactamase Follow-Up Assay (AID 2283935).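 Note: signal loss means lower viability so actives are cytotoxic.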 The gist of the method: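 Run multiplexed with the beta-lactamase FRET read, this endpoint measures ATP by CellTiter-Glo luminescence (30 min, room temperature). PR-UAS-bla HEK293T cells received compound 6 hr after plating and were then incubated 16 hr at 37C in 2% stripped serum.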

Assay [9] in a line: TOX21_PR_BLA_Followup_Antagonist_viability: Viability Assessment in the Tox21 HEK293 Progesterone Receptor (PR) Antagonism Beta-lactamase Follow-Up Assay (AID 2283936).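 Note: cells exposed to compound with R5020 agonist for 16 h; hits lower the luminescence signal meaning cytotoxicity.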 Summed up:
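PR-UAS-bla HEK293T cells in medium with 2% charcoal-stripped FBS were treated with compounds plus R5020 for 16 hr at 37C. After the beta-lactamase read, CellTiter-Glo was added to the same wells and luminescence read after 30 min at room temperature.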

Assay [10] concerns the target PGR (gene 5241) (UniProt P06401). Description: TOX21_PR_LUC_Followup_Antagonist: Tox21 HEK293 Progesterone Receptor (PR) Antagonism Luciferase Follow-Up Assay (AID 2283938).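 Note: curve fitted upward as signal gain over DMSO baseline despite antagonist label.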 The gist of the method:
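Cells are grown 5 days in charcoal-stripped-FBS assay medium, plated, left 5 h, then dosed with compound and incubated 16 h. ONE-Glo reagent is added and luminescence read after 30 min.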

Assay [11] in a line: TOX21_PR_LUC_Followup_Agonist_viability: Viability Assessment in the Tox21 HEK293 Progesterone Receptor (PR) Agonism Luciferase Follow-Up Assay (AID 2283941).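 Note: loss of signal means cytotoxicity so actives lower viability.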 Summed up: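 Cytotoxicity counter-readout in the PR-A luciferase reporter line HEK293, with 16 h compound exposure at 37C after cells were cultured in charcoal-stripped serum. Cellular ATP quantified by CellTiter-Glo luminescence.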

Assay [12] relates to Brachyury (BRA) Protein Expression, Deisenroth Lab, TBXT (gene 6862). Description: CCTE_Deisenroth_DEVTOX-GLR_legacy_Bra: (Legacy) CCTE's DevTox GLR-Endo Assay Evaluation of Brachyury (BRA) Protein Expression, Deisenroth Lab (AID 2284329; active = hit-call score of the fitted dose curve at least 0.9, where 1 is the maximum; inactive = score below 0.9). The gist of the method:
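High-content imaging of fixed RUES2-GLR cells after a 48-hour differentiation with two compound exposures yields percent cells whose Bra signal exceeds pluripotent control median by 5x BMAD; values are baseline-corrected to DMSO.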

A short description of assay [13]: CCTE_Deisenroth_DEVTOX-GLR_legacy_CellCount: (Legacy) Viability Assessment in CCTE's DevTox GLR-Endo Assay, Deisenroth Lab (AID 2284331; active = hit-call score of the fitted dose curve at least 0.9, where 1 is the maximum; inactive = score below 0.9). The following applies: actives raise or lower the signal. Summed up:
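Nuclei count by fluorescence high-content imaging (5 fields/well) after 48 h differentiation of RUES2-GLR cells. Two exposures, 24 h apart; 1 nM - 200 uM series; n=4. Bidirectional fit vs DMSO.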

Assay [14] has as its system SRY-box transcription factor 2 (SOX2) Protein Expression, Deisenroth Lab, SOX2 (gene 6657). Nature of the assay: CCTE_Deisenroth_DEVTOX-GLR_Endo_SOX2: CCTE's DevTox GLR-Endo Assay Evaluation of SRY-box transcription factor 2 (SOX2) Protein Expression, Deisenroth Lab (AID 2284412). The gist of the method:
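Endpoint is percent SOX2-positive cells (SOX2+ count/total cells) minus 0.2% DMSO control, from high-content imaging of fixed, nuclear-stained RUES2-GLR cells. Dosing twice at 24 h intervals over 48 h differentiation, 1 nM–200 uM in 10 points.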

Assay [15] concerns Brachyury (BRA) Protein Expression, TBXT (gene 6862). Nature of the assay: CCTE_Deisenroth_DEVTOX-GLR_Endo_BRA: CCTE's DevTox GLR-Endo Assay Evaluation of Brachyury (BRA) Protein Expression, Deisenroth Lab (AID 2284417; active = hit-call score of the fitted dose curve at least 0.9, where 1 is the maximum; inactive = score below 0.9). Summed up:
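RUES2-GLR human pluripotent cells, seeded 24 h, then differentiated 48 h in defined media with two chemical exposures 24 h apart (10-point series, 1 nM - 200 uM). Fixed, nuclear-stained, imaged; endpoint is percent BRA+ cells minus 0.2% DMSO control.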

The nature of assay [16]: CCTE_Deisenroth_DEVTOX-GLR_Endo_CellCount: Viability Assessment in CCTE's DevTox GLR-Endo Assay, Deisenroth Lab (AID 2284420; active = hit-call score of the fitted dose curve at least 0.9, where 1 is the maximum; inactive = score below 0.9). The gist of the method: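 Human pluripotent RUES2-GLR line; 24 h pre-seed; 48 h endoderm-directed differentiation; 2 doses, q24h; 10 conc., 1 nM - 200 uM; fix + nuclear dye; 5 fields/well imaged; readout = nuclei count, % change vs 0.2% DMSO; n=4.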

For assay [17], the system named is SRY-box transcription factor 2 (SOX2) Protein Expression, Deisenroth Lab, SOX2 (gene 6657). Nature of the assay: CCTE_Deisenroth_DEVTOX-GLR_Pluri_SOX2: CCTE's DevTox GLR-Pluri Assay Evaluation of SRY-box transcription factor 2 (SOX2) Protein Expression, Deisenroth Lab (AID 2284428; active = hit-call score of the fitted dose curve at least 0.9, where 1 is the maximum; inactive = score below 0.9). The gist of the method: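 Steps: seed RUES2-GLR cells for 24 h; start 48 h differentiation in defined media; dose test chemicals at 0 and 24 h (1 nM–200 uM); fix, stain nuclei, image; compute SOX2+ percentage against 0.2% DMSO wells.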

For assay [18], the system named is Brachyury (BRA) Protein Expression, Deisenroth Lab, TBXT (gene 6862). Nature of the assay: CCTE_Deisenroth_DEVTOX-GLR_Pluri_BRA: CCTE's DevTox GLR-Pluri Assay Evaluation of Brachyury (BRA) Protein Expression, Deisenroth Lab (AID 2284429). Summed up: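 Mesoderm readout after 48 h differentiation of human RUES2-GLR cells, dosed twice (24-h intervals) at 1 nM - 200 uM. BRA+ frequency from fluorescence imaging of fixed, nuclear-stained cells, DMSO-corrected.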

The nature of assay [19]: CCTE_Deisenroth_DEVTOX-GLR_Pluri_CellCount: Viability Assessment in CCTE's DevTox GLR-Pluri Assay Evaluation of Total Cell Counts, Deisenroth Lab (AID 2284430; active = hit-call score of the fitted dose curve at least 0.9, where 1 is the maximum; inactive = score below 0.9). The gist of the method:
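Cytotoxicity readout: fluorescent nuclei counts by high-content imaging, expressed as percent change relative to 0.2% DMSO. Human RUES2-GLR pluripotent line differentiated 48 h, dosed twice at 24-h intervals across 1 nM - 200 uM (10 points).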

Chain of Cellular tumor antigen p53 (Homo sapiens) (P04637 whole entry, looked up): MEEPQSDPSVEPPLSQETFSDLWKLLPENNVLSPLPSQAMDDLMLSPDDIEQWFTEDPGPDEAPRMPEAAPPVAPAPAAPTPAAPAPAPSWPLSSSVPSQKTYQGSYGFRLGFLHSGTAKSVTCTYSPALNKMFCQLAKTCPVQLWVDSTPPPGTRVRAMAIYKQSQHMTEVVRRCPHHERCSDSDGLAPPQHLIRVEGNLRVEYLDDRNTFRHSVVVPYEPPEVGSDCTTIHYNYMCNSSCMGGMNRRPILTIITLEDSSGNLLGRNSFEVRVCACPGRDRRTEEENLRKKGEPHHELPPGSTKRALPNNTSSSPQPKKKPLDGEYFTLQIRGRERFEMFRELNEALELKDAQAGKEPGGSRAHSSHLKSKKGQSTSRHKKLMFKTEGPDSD
Chain of PGR (gene 5241) (P06401 whole entry, looked up): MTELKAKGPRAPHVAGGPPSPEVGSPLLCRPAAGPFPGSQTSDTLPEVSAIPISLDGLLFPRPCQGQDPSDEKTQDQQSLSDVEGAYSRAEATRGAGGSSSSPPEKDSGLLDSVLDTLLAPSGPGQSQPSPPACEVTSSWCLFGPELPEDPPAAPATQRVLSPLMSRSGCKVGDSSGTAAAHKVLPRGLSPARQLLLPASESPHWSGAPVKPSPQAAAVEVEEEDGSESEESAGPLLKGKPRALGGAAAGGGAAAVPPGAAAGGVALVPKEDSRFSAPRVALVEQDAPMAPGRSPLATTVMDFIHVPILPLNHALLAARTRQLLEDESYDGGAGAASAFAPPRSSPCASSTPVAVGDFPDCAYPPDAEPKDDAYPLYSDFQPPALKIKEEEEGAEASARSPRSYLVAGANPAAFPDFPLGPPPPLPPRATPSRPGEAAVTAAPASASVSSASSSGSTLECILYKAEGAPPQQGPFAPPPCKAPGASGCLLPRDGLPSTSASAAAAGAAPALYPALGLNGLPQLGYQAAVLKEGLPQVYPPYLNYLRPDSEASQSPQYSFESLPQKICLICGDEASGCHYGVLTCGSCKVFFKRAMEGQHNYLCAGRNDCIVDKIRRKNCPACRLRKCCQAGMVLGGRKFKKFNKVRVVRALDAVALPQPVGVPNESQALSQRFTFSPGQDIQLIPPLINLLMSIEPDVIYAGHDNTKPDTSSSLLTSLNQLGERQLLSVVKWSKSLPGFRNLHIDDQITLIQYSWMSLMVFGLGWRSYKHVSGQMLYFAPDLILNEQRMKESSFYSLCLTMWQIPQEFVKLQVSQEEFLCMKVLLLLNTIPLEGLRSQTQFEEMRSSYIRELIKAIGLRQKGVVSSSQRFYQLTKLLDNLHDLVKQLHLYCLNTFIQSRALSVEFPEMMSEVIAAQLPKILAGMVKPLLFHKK

As for `CC1(C)S[C@@H]2[C@H](NC(=O)C(c3ccccc3)S(=O)(=O)O)C(=O)N2[C@H]1C(=O)O` (some centres undefined), the molecule was classed as inactive in assay [1], in assay [2], in assay [3] and in [4].
As for `CCCCCCCCCCCC(=O)N(CC)CC`, the result in assay [1], in assay [2], in assay [5] and in assay [6] was inactive.
On to `Nc1cc(Cl)c(NC2=NCCN2)c(Cl)c1`, for which the result in assay [1], in assay [2], in [5] and in [4] was inactive.
Regarding `CCOC(=O)C1=C[C@@H](OC(CC)CC)[C@H](NC(C)=O)[C@@H](N)C1`, the call in assay [1], in [2], in assay [5] and in [4] was inactive.
Regarding `CC(CO)(CO)CO`, the outcome in [1], in assay [2], in assay [5], in assay [6] and in assay [4] was inactive.
For the molecule `O=S(=O)(Oc1ccc(Cl)cc1)c1ccccc1`, the outcome in assay [1], in [2], in assay [5], in [6], in assay [8] and in assay [9] was inactive. Further, the outcome (with PGR (gene 5241) [10]; in assay [11]) was inactive. Besides, the AC50 with PGR (gene 5241) [7] was 59.9 µM (active).
Consider `CCOC(=O)COc1ccc2c(C)c(CCN(CC)CC)c(=O)oc2c1Cl`, for which the outcome in [1], in assay [2], in [5], in assay [6] and in [4] was inactive.
Take `CC1(C)[C@H]2CC[C@](C)(C2)[C@H]1O`: the outcome in assay [1], in assay [2], in [3] and in assay [4] was inactive.
With `CCC(C)[O-].CCC(C)[O-].CCOC(=O)/C=C(/C)[O-].[Al+3]`, the call in assay [1], in assay [2] and in [6] was inactive.
For `O=C(CCCN1CCC(O)(c2cccc(C(F)(F)F)c2)CC1)c1ccc(F)cc1`, the molecule was called inactive in assay [1], in [2], in assay [3], in assay [6] and in assay [4].
For the molecule `O=C1O[C@H]2[C@H](O)[C@@H]1OC(O)[C@H]2O` (some centres undefined), the molecule was called inactive in assay [1], in assay [2], in [3], in assay [6] and in assay [4].
Take `CCCCCN=C(N)N/N=C/c1c[nH]c2ccc(OC)cc12`: the call in assay [1], in assay [2], in assay [3], in assay [4] and in [12] was inactive. For the same molecule, the AC50 in assay [13] was 5.09 µM (active); in [14], 100 µM (active); in assay [15], 143 µM (active); in [16] it was 5.15 µM (active); in assay [17], 7.76 µM (active); in assay [18], 5.27 µM (active). Also, in assay [19], the AC50 is 7.83 µM (active).
In the case of `CCOCCOCCOC(C)=O`, the result in assay [1], in assay [2], in assay [5], in assay [6] and in assay [4] was inactive.
In the case of `CC(=O)c1ccc(OCC(=O)N2CCCCC2)cc1`, the result in assay [1], in [2], in assay [5], in [6] and in [4] was inactive.
